# Bioassay records: PubChem, National Center for Advancing Translational Sciences (NCATS)
# Cruzain inh Det: inhibitors of Trypanosoma cruzi cruzain with detergent; P25779; purified cruzain, Z-FR-AMC fluorescence, 0.01% Triton; Potency, µM, inactives show max response, negative = inhibition, hits mostly inhibitors; 200,000 compounds, 0.43% hits; AID 1478;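 note: plate controls were neutral wells for no effect and buffer without enzyme for full effect; nearly all actives have a fitted effect of over 40% in size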
# Target sequence (P25779 123-467 limits assumed): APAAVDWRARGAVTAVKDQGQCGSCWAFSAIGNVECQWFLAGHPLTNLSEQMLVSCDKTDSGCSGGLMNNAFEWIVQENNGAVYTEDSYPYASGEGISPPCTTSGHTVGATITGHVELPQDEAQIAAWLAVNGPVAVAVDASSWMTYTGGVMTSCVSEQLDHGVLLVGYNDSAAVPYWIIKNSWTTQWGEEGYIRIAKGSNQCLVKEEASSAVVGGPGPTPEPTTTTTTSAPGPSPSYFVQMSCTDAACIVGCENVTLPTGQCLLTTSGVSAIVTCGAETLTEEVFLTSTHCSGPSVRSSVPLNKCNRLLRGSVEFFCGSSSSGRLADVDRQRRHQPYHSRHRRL
#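 15 min RT preincubation of 1.5 nM cruzain with compound, then 2 uM Z-FR-AMC added; kinetic AMC fluorescence, 60 s delta. Triton X-100 0.01%, pH 5.5.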
# NS1 function inh: influenza NS1 inhibition | Potency, µM (highest dose often 46.1 µM), inactives show at the top dose activity, positive = more growth | 270,000 compounds, 0.4% hits; calls by dose curve; note: actives are rising curves; nearly all actives have a fitted effect of over 50% in size
#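 A cell-based growth assay was used: compounds that relieve NS1-induced slow growth of budding yeast raise OD600. Assay medium was yeast nitrogen base with ammonium sulphate and -URA supplement, pH 6.0, with 2% galactose.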
# Cruzain inh noDet: blocks cruzain activity in detergent-free assay; P25779; purified cruzain, Z-FR-AMC fluorescence, no detergent; Potency, µM, for the others: max response, negative = inhibition, hits mostly inhibitors; 200,000 compounds, 2.3% hits;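 note: plate controls were enzyme without inhibitor for no effect and buffer without enzyme for full effect; nearly all actives have a fitted effect of over 40% in size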
#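 Detergent-free condition (0.00005% Triton X-100) in acetate buffer pH 5.5 with DTT. 1.5 nM enzyme and compound were pre-mixed 15 min, then 2 uM Z-FR-AMC substrate added; reaction progress from fluorescence change between first and third reads (60 s).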
# Papain counter: counter-screen for cruzain inhibitors: papain inhibition; 410 compounds, 41% hits; shares compounds with Cruzain inh Det; purified papain, Z-FR-AMC fluorescence cleavage; Potency, µM, for the others: max response, negative = inhibition, usual class: inhibitors;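 note: 0% = no-compound wells and -100% = no-enzyme wells; nearly all actives have a fitted effect of over 35% in size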
# Target sequence (P00784 whole entry, looked up): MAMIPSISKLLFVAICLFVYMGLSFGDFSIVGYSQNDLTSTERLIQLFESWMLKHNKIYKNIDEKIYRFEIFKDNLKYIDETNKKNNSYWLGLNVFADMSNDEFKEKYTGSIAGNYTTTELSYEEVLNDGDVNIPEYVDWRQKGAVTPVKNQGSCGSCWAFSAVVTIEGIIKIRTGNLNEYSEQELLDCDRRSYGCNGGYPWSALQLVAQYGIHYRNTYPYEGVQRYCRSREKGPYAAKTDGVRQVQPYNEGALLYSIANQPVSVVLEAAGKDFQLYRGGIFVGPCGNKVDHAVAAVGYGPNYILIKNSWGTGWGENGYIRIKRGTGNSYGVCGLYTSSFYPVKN
# Numbers without * were called inactive; ? = inconclusive; nt = not tested or not shown; ! = not active in a repeat. The sample as a whole holds a higher share of hits than the screen did. Unless noted, calls come from the whole dose curve; as a rule, active = well fitted curve in the direction sought with a large enough effect; inconclusive = small, poorly fitted or top-dose-only effect, or another doubt; inactive = no such curve, though single readings can be large; an effect the other way counts as inactive or inconclusive. Potency is the fitted concentration of half-maximal effect.
SMILES,Cruzain inh Det,NS1 function inh,Cruzain inh noDet,Papain counter
N#CS.N=C=S.N=C=S.[Cu].[NH2-].[NH2-].[NH2-].[NH2-].c1ccc2ncccc2c1,-0.5%,1.0%,19.9%,nt
CCCOC(=O)CSc1nnc2ccc3ccccc3n12,-4.2%,nt,-1.2%,nt
COc1ccc(NC(=O)N2CCCC3(CCN(C(=O)c4cccc(F)c4)CC3)C2)cc1,1.2%,nt,9.1%,nt
Cc1cccc(C(=O)Nc2ccc(C(=O)/C=C/c3cccnc3)cc2)c1,-13.3%,-26.2%,?,nt
COc1ccc(/C=C/C(=O)Nc2ccc(-n3nncc3-c3ccc(Br)cc3)cc2)cc1OC,nt,nt,nt,-19.8%
CCOc1ccc2[nH]c3ncccc3c(=O)c2c1,nt,-5.3%,nt,nt
O=c1c2ccccc2nc(Cc2ccccc2)n1-c1ccccc1,nt,-4.3%,nt,nt
COc1ccc(N2CCN(c3oc(COc4ccc(Cl)cc4Cl)nc3C#N)CC2)cc1,3.2%,?,?,nt
CCCCNC(=O)CCCn1c(=O)c2ccccc2n(Cc2ccccc2C)c1=O,-2.6%,nt,-10.6%,nt
Nc1nc(N)c2nc(-c3ccccc3)c(N)nc2n1,31.6µM*!,?,7.94µM*!,22.4µM*
CC1=CC(=NOC(=O)/C=C/c2ccccc2)C=C(C)C1=O,2.24µM*,-17.4%,2.51µM*,10µM*
O=C(N/C(=C\c1ccco1)C(=O)N1CCCC1)c1ccccc1,nt,3.6%,nt,nt
O=C(COC(=O)c1ccccc1OCC(=O)Nc1ccc(Br)cc1)Nc1ccccc1,1.4%,-6.2%,12.6µM*,nt
O=S(=O)(c1cccs1)N1CN(Cc2ccco2)c2nc3ccccc3nc21,nt,-5.8%,nt,nt
CC#CCOC(=O)C1=CCCN(C)C1,2.8%,nt,-5.1%,nt
NCOC(=O)Cc1ccc(Br)cc1,4.4%,-5.6%,-0.6%,nt
CC(C)(C)c1ccc(Oc2coc3cc(OCC(=O)O)ccc3c2=O)cc1,nt,10.2%,nt,nt
N#Cc1nc(Nc2ccccc2)nc(NC2CCCC2)n1,nt,nt,nt,0.447µM*
COc1ccc(/C=C/c2nc(-c3ccccc3O)n(-c3ccccc3)n2)cc1,-5.7%,?,-13.2%,nt
COc1ccccc1NS(=O)(=O)c1cc(NC(=O)c2ccncc2)ccc1N1CCOCC1,-4.1%,-3.4%,?,nt
O=C1OC(c2ccc(O)c(-c3ccccc3)c2)(c2ccc(O)c(-c3ccccc3)c2)c2c(Cl)c(Cl)c(Cl)c(Cl)c21,1.4%,0.0%,-0.7%,nt
CCCCc1ccc(Nc2cc(C)nc(-n3nc(C)cc3C)n2)cc1,-9.6%,nt,?,nt
CCOC(=O)N1CCC(NC(=O)CCC(=O)N2CCOc3ccc(C)cc32)CC1,-3.0%,-4.0%,-2.2%,nt
CCCCNc1cc(C)nc(NCc2ccccc2)n1,3.7%,-143.7%,4.5%,nt
COc1ccc(Cl)cc1Nc1nc(-c2sc(NC(=O)c3ccco3)nc2C)cs1,-1.1%,11.8%,15.8µM*,nt
SMILES,Cruzain inh Det,NS1 function inh,Cruzain inh noDet,Papain counter
CC(=O)Nc1sc(N/N=C\c2ccc(O)cc2)nc1-c1cccs1,nt,2.7%,nt,nt
Cc1ccc(S(=O)(=O)NC(C)(C)CSc2nncn2C)cc1,2.1%,6.2%,-2.2%,nt
CNC(=O)c1ccc2nc(-c3cccc(C)c3)c(-c3cccc(C)c3)nc2c1,nt,nt,nt,-12.6%
COc1ccc(/C=C/C(=O)Nc2ccc(-n3nncc3-c3ccccc3)cc2)cc1OC,3.16µM*,10.3%,15.8µM*,-14.1%
CC(=O)c1cccc(S(=O)(=O)NCCc2csc3nc(-c4ccc(F)cc4)nn23)c1,-3.5%,nt,5.2%,nt
CC(C)CCNC(=O)Cn1c(SCc2cccc(F)c2)nc2ccncc21,nt,nt,nt,-13.7%
CSC(=[SH+])N=N/C(=C1/C=CC=CN1)c1ccccn1.[Cu][Br],0.2%,21.0%,0.2%,nt
CN(C)CCNc1oc(-c2ccc(COc3ccc(Cl)cc3)o2)nc1C#N,-2.4%,nt,3.0%,nt
CCc1nnc(NS(=O)(=O)c2ccc(NC(=O)c3cccc([N+](=O)[O-])c3)cc2)s1,nt,21.7%,nt,nt
CCc1c(C)sc2c1CCN(C(=O)Nc1ccccc1C(F)(F)F)C2c1ccccc1 (stereo not given),-5.7%,nt,-12.2%,nt
CCOc1ccccc1NC(=S)NC(=O)CCCOc1ccc(Cl)cc1Cl,-2.4%,-2.9%,20µM*,nt
CCCC[C@@H]1C[C@H]1C(NC(=O)c1ccco1)c1ccccc1 (stereo not given in full),-11.5%,nt,2.4%,nt
Cc1ccc(S(=O)(=O)c2cc3cc(C(=O)Nc4ccc(C)cc4C)ccc3oc2=O)cc1,2.0%,nt,-1.6%,nt
CN1CCc2c(cc(O)c(O)c2Cl)C(c2cccc(Cl)c2)C1 (stereo not given),-2.0%,16.6%,?,nt
CCCN1CCN(CCNC(=O)Nc2ccc(OC)c(OC)c2)CC1,1.4%,nt,-2.0%,nt
CCOc1ccc(CC(=O)N2CCc3cc(OC)c(OC)cc3C2COc2ccc3c(C)cc(=O)oc3c2)cc1 (stereo not given),5.6%,nt,-1.6%,nt
N#Cc1nc(Nc2ccc(F)cc2)nc(NC2CCCC2)n1,nt,nt,nt,0.447µM*
O=c1c(-c2cccs2)nc2cnc(N3CCOCC3)nc2n1Cc1cccs1,3.8%,nt,6.9%,nt
Cc1cc(C)cc(-n2c(C)nc3cc(C(=O)O)ccc32)c1,-0.7%,nt,-3.0%,nt
CC(C)Nc1nc(C#N)nc(NC(C)C)n1,11.2µM*,6.4%,15.8µM*,5.01µM*
O=C1NN(c2ccccc2)C(=O)/C1=C\c1cccc(OC(=O)c2cccs2)c1,-15.8%,0.2%,?,nt
COC(=O)c1ccc(C(NC(=O)c2ccccc2)[C@]2(C)C[C@H]2C2CCCCC2)cc1 (stereo not given in full),0.9%,nt,-15.4%,nt
NS(=O)(=O)c1ccc(N/C=C\C(=O)c2ccc3ccccc3c2)cc1,8.91µM*,3.4%,6.31µM*,6.5%
O=C1CC(SCc2nc3ccccc3[nH]2)C(=O)N1c1ccc(F)cc1 (stereo not given),-7.2%,-56.2%,?,nt
Cc1cccc(CNc2ncncc2-c2ccccc2CN(C)C)c1,8.8%,nt,1.1%,nt
SMILES,Cruzain inh Det,NS1 function inh,Cruzain inh noDet,Papain counter
O=[N+]([O-])c1cccc2ccc(/C=C/c3ccc(F)cc3)nc12,-5.9%,5.0%,-9.7%,nt
CCOC(=O)C(Cc1c[nH]c2ccccc12)NC(=O)c1ccccc1Br (stereo not given),nt,10.8%,nt,nt
Cc1ccc(NC(=O)c2ccc(-n3nncc3-c3ccccc3)cc2)cc1,nt,nt,nt,3.5%
COc1nc(C#N)nc(N2CCCC2)n1,nt,nt,nt,3.98µM*
CCOc1ccc(C(=O)COC(=O)CNC(=O)C2CCCCC2)cc1,nt,nt,nt,-27.5%
N=C(N)SCc1nc2ccccc2c(=O)n1-c1ccccc1,-3.0%,8.6%,25.1µM*!,nt
Cn1c(C(=O)NCCN2CCCCCC2)cc2c(=O)n(C)c3ccccc3c21,10µM*,0.0%,7.94µM*,-19.9%
CCN(CC)S(=O)(=O)c1ccc2nc(NC(=O)c3cccnc3)sc2c1,-4.4%,nt,28.6%,nt
O=C(CNC(=O)C1CCCCC1)OCC(=O)c1ccc(Br)cc1,nt,10.2%,nt,-24.2%
CCCc1nnc(NC(=O)c2cc(=O)c3ccccc3o2)s1,-2.2%,nt,-2.5%,nt
COc1ccccc1-c1nn2c(-c3cc(-c4ccccc4)n[nH]3)nnc2s1,nt,nt,nt,35.5µM*
CC(=O)OC1(C(F)(F)F)Oc2ccccc2NC1=O (stereo not given),0.891µM*,1.8%,1.26µM*,7.94µM*
CCOc1nc(C#N)nc(N2CCCCC2)n1,0.562µM*,-41.1%,0.501µM*,2.24µM*
O=C(CCc1nnc2n(Cc3ccccc3Cl)c(=O)c3ccccc3n12)Nc1ccccc1,-0.5%,nt,-2.8%,nt
O=C(Nc1ccc(Cl)c(-c2nc3ccccc3o2)c1)c1ccc(-c2cccc([N+](=O)[O-])c2)o1,-2.8%,nt,-26.8%,nt
Cc1cc(C)cc(NC(=O)c2ccc3oc(=O)c(S(=O)(=O)c4ccc(F)cc4)cc3c2)c1,1.4%,nt,-4.4%,nt
